According to the supplement of paper PMC10849652:
About 8,800 targets were measured; listed, in parts, are those with a hit and a random draw of the rest. About 0.5% of all pairs of compound and target were hits. Values without a mark were called inactive.

Tests used:
Assay in all cases: log2 fold change, soluble protein after heating vs DMSO (PISA); higher = thermal stabilisation; K562 lysate, 10 uM; active = over 0.2 and 3.5 SD of the protein, either way, in both replicates (recomputed)
lapatinib = compound: CS(=O)(=O)CCNCc1ccc(-c2ccc3ncnc(Nc4ccc(OCc5cccc(F)c5)c(Cl)c4)c3c2)o1 [lapatinib]
Procedure, shortened: (§1)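 Dounce homogenisation of K562 pellets in PBS pH 7.4 with 1 mM MgCl2 produced a crude extract, used at 1 mg/mL protein. Exposure to 10 μM compound lasted 30 min, and aliquots were then heated for 3 min across 48°C-58°C, pooled and brought to 0.5% NP-40 at 4°C. The supernatant after 21,000xg for 90 min was quantified by TMTpro 16plex LC-MS/MS with channel sums equalised. Duplicate values are given as log-two fold change in thermal stability relative to solvent controls.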

pictilisib = compound: CS(=O)(=O)N1CCN(Cc2cc3nc(-c4cccc5[nH]ncc45)nc(N4CCOCC4)c3s2)CC1 [pictilisib]
Procedure, shortened: as §1

crizotinib = compound: C[C@@H](Oc1cc(-c2cnn(C3CCNCC3)c2)cnc1N)c1c(Cl)ccc(F)c1Cl [crizotinib]
Procedure, shortened: as §1

[1] = compound: C[C@H](C1=CC=C(C=C1)C(=O)NC2=C3C=CNC3=NC=C2)N
Procedure, shortened: as §1

duvelisib = compound: C[C@H](Nc1ncnc2nc[nH]c12)c1cc2cccc(Cl)c2c(=O)n1-c1ccccc1 [duvelisib]
Procedure, shortened: as §1

gandotinib = compound: Cc1cc(Nc2cc(CN3CCOCC3)c3nc(C)c(Cc4ccc(Cl)cc4F)n3n2)n[nH]1 [gandotinib]
Procedure, shortened: as §1

tozasertib = compound: Cc1cc(Nc2cc(N3CCN(C)CC3)nc(Sc3ccc(NC(=O)C4CC4)cc3)n2)n[nH]1 [tozasertib]
Procedure, shortened: as §1

doramapimod = compound: Cc1ccc(-n2nc(C(C)(C)C)cc2NC(=O)Nc2ccc(OCCN3CCOCC3)c3ccccc23)cc1 [doramapimod]
Procedure, shortened: as §1

bafetinib = compound: Cc1ccc(NC(=O)c2ccc(CN3CC[C@H](N(C)C)C3)c(C(F)(F)F)c2)cc1Nc1nccc(-c2cncnc2)n1 [bafetinib]
Procedure, shortened: as §1

[2] = compound: Cc1cccc(CC(=O)N2CCc3c2ccc(-c2cn(C)c4ncnc(N)c24)c3F)n1
Procedure, shortened: as §1

nilotinib = compound: Cc1cn(-c2cc(NC(=O)c3ccc(C)c(Nc4nccc(-c5cccnc5)n4)c3)cc(C(F)(F)F)c2)cn1 [nilotinib]
Procedure, shortened: as §1

[3] = compound: Cc1nc(Nc2n[nH]c3c2CN(C(=O)N[C@H](CN(C)C)c2ccccc2)C3(C)C)c2sccc2n1
Procedure, shortened: as §1

dasatinib = compound: Cc1nc(Nc2ncc(C(=O)Nc3c(C)cccc3Cl)s2)cc(N2CCN(CCO)CC2)n1 [dasatinib]
Procedure, shortened: as §1

[4] = compound: Cc1ncc(-c2ccnc(Nc3ccc(S(C)(=O)=O)cc3)n2)n1C(C)C
Procedure, shortened: as §1

[5] = compound: Cn1cc(-c2ccc3c(c2)CCN3C(=O)Cc2cccc(C(F)(F)F)c2)c2c(N)ncnc21
Procedure, shortened: as §1

quisinostat = compound: Cn1cc(CNCC2CCN(c3ncc(C(=O)NO)cn3)CC2)c2ccccc21 [quisinostat]
Procedure, shortened: as §1

tipifarnib = compound: Cn1cncc1[C@@](N)(c1ccc(Cl)cc1)c1ccc2c(c1)c(-c1cccc(Cl)c1)cc(=O)n2C [tipifarnib]
Procedure, shortened: as §1

[6] = compound: NC(=O)Nc1cc(-c2cccc(F)c2)sc1C(=O)N[C@H]1CCCNC1
Procedure, shortened: as §1

[7] = compound: NC(=O)c1cnc(N[C@@H]2CCCC[C@@H]2N)nc1Nc1cccc(-n2nccn2)c1
Procedure, shortened: as §1

[8] = compound: NC1(c2ccc(-c3nc4ccn5c(=O)[nH]nc5c4cc3-c3ccccc3)cc2)CCC1
Procedure, shortened: as §1

Sequence of UniProt Q9H939 (Q9H939 whole entry, looked up): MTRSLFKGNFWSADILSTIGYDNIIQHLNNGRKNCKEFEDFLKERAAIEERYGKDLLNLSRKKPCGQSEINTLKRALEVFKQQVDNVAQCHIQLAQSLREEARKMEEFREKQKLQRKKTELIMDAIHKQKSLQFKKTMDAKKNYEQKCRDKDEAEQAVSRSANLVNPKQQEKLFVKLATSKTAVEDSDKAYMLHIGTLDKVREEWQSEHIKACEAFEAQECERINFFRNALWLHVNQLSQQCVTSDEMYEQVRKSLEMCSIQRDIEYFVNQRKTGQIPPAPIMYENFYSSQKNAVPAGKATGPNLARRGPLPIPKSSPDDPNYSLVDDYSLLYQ
Sequence of UniProt P28340 (P28340 whole entry, looked up): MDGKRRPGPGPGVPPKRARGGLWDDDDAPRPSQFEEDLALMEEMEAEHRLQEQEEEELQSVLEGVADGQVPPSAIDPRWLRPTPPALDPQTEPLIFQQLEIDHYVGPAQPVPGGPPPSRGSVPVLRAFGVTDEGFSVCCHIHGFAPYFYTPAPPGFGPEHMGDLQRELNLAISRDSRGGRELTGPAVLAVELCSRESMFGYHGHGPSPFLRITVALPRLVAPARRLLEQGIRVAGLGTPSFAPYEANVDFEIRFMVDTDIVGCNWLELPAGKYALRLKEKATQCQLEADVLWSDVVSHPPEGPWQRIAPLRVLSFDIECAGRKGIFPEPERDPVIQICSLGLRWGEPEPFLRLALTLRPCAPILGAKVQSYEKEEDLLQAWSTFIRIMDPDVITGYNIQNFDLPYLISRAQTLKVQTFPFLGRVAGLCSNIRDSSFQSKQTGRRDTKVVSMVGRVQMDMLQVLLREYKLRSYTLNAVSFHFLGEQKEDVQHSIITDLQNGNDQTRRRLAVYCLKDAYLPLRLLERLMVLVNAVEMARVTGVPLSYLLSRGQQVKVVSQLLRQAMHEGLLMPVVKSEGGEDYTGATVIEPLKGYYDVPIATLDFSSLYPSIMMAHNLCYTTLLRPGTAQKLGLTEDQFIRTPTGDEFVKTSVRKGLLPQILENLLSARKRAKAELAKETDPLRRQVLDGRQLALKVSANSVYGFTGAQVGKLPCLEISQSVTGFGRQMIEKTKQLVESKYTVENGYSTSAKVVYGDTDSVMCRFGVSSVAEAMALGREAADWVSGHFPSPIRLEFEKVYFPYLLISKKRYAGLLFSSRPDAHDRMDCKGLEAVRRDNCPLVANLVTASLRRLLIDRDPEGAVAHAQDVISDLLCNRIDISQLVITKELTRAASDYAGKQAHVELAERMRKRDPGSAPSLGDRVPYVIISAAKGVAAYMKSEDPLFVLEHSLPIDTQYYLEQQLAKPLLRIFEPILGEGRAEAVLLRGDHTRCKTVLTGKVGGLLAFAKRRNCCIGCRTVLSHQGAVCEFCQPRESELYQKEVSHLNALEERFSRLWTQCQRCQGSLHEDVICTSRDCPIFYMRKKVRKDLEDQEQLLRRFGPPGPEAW
Sequence of UniProt O15031 (O15031 whole entry, looked up): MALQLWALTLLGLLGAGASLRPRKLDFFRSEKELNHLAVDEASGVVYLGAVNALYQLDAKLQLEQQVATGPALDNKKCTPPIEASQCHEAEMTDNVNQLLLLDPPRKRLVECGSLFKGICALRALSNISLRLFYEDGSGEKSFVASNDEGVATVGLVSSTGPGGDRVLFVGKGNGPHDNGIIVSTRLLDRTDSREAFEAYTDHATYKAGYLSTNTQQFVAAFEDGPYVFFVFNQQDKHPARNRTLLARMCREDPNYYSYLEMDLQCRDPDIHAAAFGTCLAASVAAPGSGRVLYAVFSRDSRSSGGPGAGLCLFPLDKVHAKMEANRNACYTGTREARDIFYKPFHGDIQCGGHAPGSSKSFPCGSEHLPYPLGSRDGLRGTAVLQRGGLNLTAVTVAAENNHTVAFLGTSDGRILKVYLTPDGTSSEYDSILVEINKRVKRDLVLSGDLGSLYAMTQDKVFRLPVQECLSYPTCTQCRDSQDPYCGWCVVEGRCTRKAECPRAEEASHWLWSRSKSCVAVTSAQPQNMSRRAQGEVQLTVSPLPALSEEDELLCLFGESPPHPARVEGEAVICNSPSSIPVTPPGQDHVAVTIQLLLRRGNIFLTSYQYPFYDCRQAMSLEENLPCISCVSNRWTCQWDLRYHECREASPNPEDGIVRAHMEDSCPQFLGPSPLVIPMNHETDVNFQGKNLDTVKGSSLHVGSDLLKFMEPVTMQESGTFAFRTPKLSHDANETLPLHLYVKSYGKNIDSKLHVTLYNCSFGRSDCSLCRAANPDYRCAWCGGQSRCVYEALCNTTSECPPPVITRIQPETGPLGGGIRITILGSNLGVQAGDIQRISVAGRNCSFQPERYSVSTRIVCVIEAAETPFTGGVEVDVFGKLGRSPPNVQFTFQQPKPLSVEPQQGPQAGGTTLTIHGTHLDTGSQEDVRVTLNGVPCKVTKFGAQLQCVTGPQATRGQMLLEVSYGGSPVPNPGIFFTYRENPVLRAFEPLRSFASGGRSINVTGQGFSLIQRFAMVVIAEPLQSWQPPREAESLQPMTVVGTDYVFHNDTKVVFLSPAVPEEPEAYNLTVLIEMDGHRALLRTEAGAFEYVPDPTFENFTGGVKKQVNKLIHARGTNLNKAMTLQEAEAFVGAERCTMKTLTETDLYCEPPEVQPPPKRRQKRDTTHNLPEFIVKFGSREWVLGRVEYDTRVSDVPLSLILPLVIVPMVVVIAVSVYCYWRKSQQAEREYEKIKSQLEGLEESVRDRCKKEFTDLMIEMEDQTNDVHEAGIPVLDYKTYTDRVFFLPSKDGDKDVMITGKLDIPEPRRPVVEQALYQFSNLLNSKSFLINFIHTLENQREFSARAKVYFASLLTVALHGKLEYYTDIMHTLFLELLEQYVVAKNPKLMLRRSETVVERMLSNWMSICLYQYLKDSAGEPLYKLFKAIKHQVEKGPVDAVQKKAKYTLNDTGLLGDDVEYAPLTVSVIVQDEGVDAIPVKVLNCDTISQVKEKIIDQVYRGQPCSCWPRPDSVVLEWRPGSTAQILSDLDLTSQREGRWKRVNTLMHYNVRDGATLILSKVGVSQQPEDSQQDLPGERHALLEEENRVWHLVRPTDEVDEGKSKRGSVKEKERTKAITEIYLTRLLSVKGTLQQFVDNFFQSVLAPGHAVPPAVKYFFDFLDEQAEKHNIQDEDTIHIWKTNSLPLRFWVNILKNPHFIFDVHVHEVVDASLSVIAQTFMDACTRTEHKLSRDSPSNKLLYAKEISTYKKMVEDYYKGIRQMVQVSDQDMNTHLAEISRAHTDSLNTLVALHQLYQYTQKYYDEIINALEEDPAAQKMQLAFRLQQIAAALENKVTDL
Sequence of UniProt P07737 (P07737 whole entry, looked up): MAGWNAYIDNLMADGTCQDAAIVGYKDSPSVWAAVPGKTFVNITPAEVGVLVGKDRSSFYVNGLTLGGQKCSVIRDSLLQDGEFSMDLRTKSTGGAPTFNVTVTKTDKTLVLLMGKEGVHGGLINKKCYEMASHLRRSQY
Sequence of UniProt Q9UHX1 (Q9UHX1 whole entry, looked up): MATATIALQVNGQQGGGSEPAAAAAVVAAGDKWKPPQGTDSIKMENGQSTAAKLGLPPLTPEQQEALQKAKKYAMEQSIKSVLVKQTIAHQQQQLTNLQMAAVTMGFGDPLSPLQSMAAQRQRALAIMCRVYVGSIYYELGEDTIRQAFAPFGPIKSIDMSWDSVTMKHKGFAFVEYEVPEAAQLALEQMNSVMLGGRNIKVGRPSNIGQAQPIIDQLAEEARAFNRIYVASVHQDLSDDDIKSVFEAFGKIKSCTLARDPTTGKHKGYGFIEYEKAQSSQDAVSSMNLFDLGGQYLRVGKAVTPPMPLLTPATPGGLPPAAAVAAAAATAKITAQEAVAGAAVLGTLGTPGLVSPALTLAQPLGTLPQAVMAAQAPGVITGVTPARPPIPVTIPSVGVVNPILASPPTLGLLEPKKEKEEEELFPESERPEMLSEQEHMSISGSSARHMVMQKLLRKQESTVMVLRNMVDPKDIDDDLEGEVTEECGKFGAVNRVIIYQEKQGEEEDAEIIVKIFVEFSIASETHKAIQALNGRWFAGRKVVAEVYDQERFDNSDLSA
Sequence of UniProt Q9H2H8 (Q9H2H8 whole entry, looked up): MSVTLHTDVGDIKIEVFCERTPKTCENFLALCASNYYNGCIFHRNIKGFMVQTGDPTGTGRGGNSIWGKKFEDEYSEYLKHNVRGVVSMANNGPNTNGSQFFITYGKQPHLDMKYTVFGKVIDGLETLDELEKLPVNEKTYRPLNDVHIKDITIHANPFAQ

Target	log2 fold change (lapatinib)	log2 fold change (pictilisib)	log2 fold change (crizotinib)	log2 fold change [1]	log2 fold change (duvelisib)	log2 fold change (gandotinib)	log2 fold change (tozasertib)	log2 fold change (doramapimod)	log2 fold change (bafetinib)	log2 fold change [2]	log2 fold change (nilotinib)	log2 fold change [3]	log2 fold change (dasatinib)	log2 fold change [4]	log2 fold change [5]	log2 fold change (quisinostat)	log2 fold change (tipifarnib)	log2 fold change [6]	log2 fold change [7]	log2 fold change [8]
PFN1 (UniProt P07737)	0.01	-0.003	0.016	-0.006	0.009	0.007	-0.004	0.007	0	0.007	-0.002	0.002	0.022	-0.008	-0.006	0.008	0.03	-0.018	-0.018	0.014
PSTPIP2 (UniProt Q9H939)	0.009	0.019	-0.047	0.062	-0.023	-0.095	0.012	0.002	-0.014	-0.027	0.029	0.016	-0.056	0.028	0.023	-0.037	-0.008	0.008	-0.007	0.007
PPFIA2 (UniProt O75334)	-0.014	0.031	-0.212	-0.244 (active)	0.001	0.139	-0.028	0.023	0.019	0.147	-0.046	0.027	-0.064	-0.022	0.01	-0.238	-0.029	0.017	0.024	-0.089
POLD1 (UniProt P28340)	-0.014	-0.021	-0.022	0.013	-0.019	-0.061	0.003	0.02	-0.022	0.017	0.029	-0.004	-0.023	-0.011	0.011	0.01	-0.011	0.015	0.006	0.003
PLXNB2 (UniProt O15031)	-0.033	-0.068	-0.014	-0.019	0.031	-0.046	0.027	-0.044	-0.004	0.031	-0.052	0.019	-0.036	0.013	0.003	0.016	-0.017	0.042	-0.024	-0.006
PUF60 (UniProt Q9UHX1)	0	-0.037	0.036	0.092	-0.01	-0.05	-0.017	-0.012	0.012	-0.058	-0.006	-0.002	-0.025	0.011	-0.017	0.073	0.016	-0.017	-0.001	0.021
POLR2G (UniProt P62487)	-0.001	-0.048	0.016	-0.04	0.03	-0.002	-0.04	-0.011	0.004	-0.006	0.01	-0.02	-0.024	0.007	0	0.01	0.007	0.001	0.011	-0.016
PPIL3 (UniProt Q9H2H8)	0.05	-0.062	0.079	-0.115	-0.009	0.084	-0.019	0	-0.037	0.08	0.121	0.023	-0.049	0.176	-0.032	0.017	-0.028	-0.025	-0.054	-0.051
